Screening results deposited in PubChem BioAssay by several laboratories.
Mtb hypoxia rep: Mtb hypoxia fluorescent reporter inhibition; M. tuberculosis hypoxia-regulated fluorescent reporter, fluorescence; fluorescence inhibition, % (no concentration beside the values); hit rate 0.1% among 300,000; AID 1159583; in the data active means fluorescence inhibition mostly above about 23%, no sharp cut-off; inactive means mostly below about 17%
ugtP null kill: growth inhibition of S. aureus ugtP deletion strain; hit rate 0.54% among 330,000; S. aureus RN4220 ugtP deletion, OD600 growth, 16 h; growth inhibition, % (concentration not given with the values); in the data active means growth inhibition above about 68%
PriA SSB inh: K. pneumoniae PriA-SSBct interaction inhibition; AID 1272365; hit rate 0.6% among 430,000; AlphaScreen SSBct-PriA binding, biotinylated peptide; inhibition, % at 33 µM; in the data active means inhibition mostly above about 37%, no sharp cut-off; inactive means mostly below about 20%
CCHFV vOTU inh: CCHFV vOTU protease inhibition. Pep-AMC fluorescence. inhibition, % at 11.5 µM. hit rate 0.55% among 370,000. AID 651958; in the data active means inhibition above about 30%
RN4220 kill: kills Staphylococcus aureus RN4220 | S. aureus RN4220 growth, OD600, 16 h | inhibition, % (concentration not given with the values) | hit rate 0.33% among 330,000; in the data active means inhibition above about 85%
A number is an active result; 0 = inactive; - = no result given; + = active, no number; ! = a repeat was not active. Shown are actives, neighbours in structure and some others; about 1.4% of the full set was active somewhere.

SMILES	Mtb hypoxia rep	ugtP null kill	PriA SSB inh	CCHFV vOTU inh	RN4220 kill
O=C(O)CCN1C(=O)/C(=C/c2ccc(-c3nc4ccccc4s3)o2)SC1=S	0	0	0	0	99.4
CCCCN(C(=O)CSc1nnc(-c2ccccc2)o1)c1c(N)n(CCC)c(=O)[nH]c1=O	30	0	0	0	0
COc1ccc(C)c2sc(N(CCN(C)C)C(=O)c3ccc4ccccc4c3)nc12	0	0	43.0!	0	0
Cc1cc2oc(C(=O)N(Cc3ccc(N(C)C)cc3)CC3CCCO3)c(C)c2cc1C (centres undefined)	0	0	49.6	0	0
Cc1ccc(SCCC(=O)Nc2ccc3sccc3c2)cc1	-	-	0	-	-
Cc1ccc2c(Cl)cc(Cl)c(O)c2n1	0	99	0	0	99
Cc1c(Cl)cnc(NC(=O)COC(=O)c2cccs2)c1Cl	0	0	0	0	0
O=C(Nc1sc2c(c1C(=O)O)CCCC2)c1ccc(F)cc1	0	0	0	0	0
COc1ccc(CCNc2c3ccccc3nc3ccccc23)cc1OC	0	93.2	0	0	0
COCc1cc(Sc2c(Cl)cccc2Cl)nc(-c2ccccc2)n1	-	85.5	0	0	0
O=C(CSC1=NNC(c2ccccn2)S1)Nc1cccc(Cl)c1 (centres undefined)	0	0	42	0	0
O=C(Nc1nnc(Cc2cccs2)o1)c1ccc(S(=O)(=O)N2CCOCC2)cc1	-	-	79.0	-	-
O=C1CCCCCCCN1Cc1ccccc1	0	0	0	0	0
C/[N+]([O-])=C\c1ccc2ccc3cccnc3c2n1	-	-	153.5	-	-
O=C1CCC(C(=O)N2CCN(c3ccc(-c4ccc5c(c4)OCO5)nn3)CC2)N1 (centres undefined)	-	-	0	-	-
CC1=C(Nc2ccc(C(=O)O)cc2)C(=O)c2ccccc2C1=O	0	0	0	0	0
COc1ccc(P2(=O)Nc3ccccc3N2)cc1	-	-	0	0	-
O=[N+]([O-])c1cnccc1Nc1cccc(F)c1	0	0	0	0	0
COc1c(N2CCN(C(=S)Nc3ccc(F)cc3)C(C)C2)c(F)cc2c(=O)c(C(=O)O)cn(C3CC3)c12 (centres undefined)	-	99	0	0	100
COc1cc(/C=N/NC(=O)CSc2cccc3cccnc23)cc(OC)c1OC	-	-	+	-	-
CCN(CC)c1ccc(Nc2nc(Cl)ncc2Br)cc1	0	0	41.4	0	0
C=C(C)COc1ccc(-c2[nH]ncc2-c2ccc(OC)cc2)c(O)c1	0	0	0	0	0
CC1(C)CC[C@]2(C(=O)O)CC[C@]3(C)C(=CCC4[C@@]5(C)CCC(O)C(C)(C)C5CC[C@]43C)C2C1 (some centres undefined)	0	91.3!	-	-	0
COc1ccccc1C1C(C(C)=O)=C(C)N=c2sc(=Cc3cc(OC)c(OC)c(OC)c3)c(=O)n21 (centres undefined)	0	0	0	-	0
CCCCNC(=O)C[C@H]1C[C@@]2(C(=O)OC)C(=C[C@H](COCc3ccccc3)O[C@@H]2C)N(Cc2ccco2)C1=O	-	-	-	0	-
SMILES	Mtb hypoxia rep	ugtP null kill	PriA SSB inh	CCHFV vOTU inh	RN4220 kill
O=C(Nc1nc(CSCc2ccc(F)cc2)cs1)c1cccc(Cl)c1	-	-	0	-	-
CN1CCN(C(=S)c2cn(CCOc3ccccc3F)c3ccccc23)CC1	0	0	39.3	0	0
Cc1ccc(Nc2ccc(S(=O)(=O)N3CCOCC3)cc2[N+](=O)[O-])cc1C	0	0	69	0	0
Oc1ccc(CN2CCc3ccccc3C2)c2cccnc12	0	0	100.9	0	0
CCCCn1c(=O)c(C(=O)Nc2ncccc2C)c(O)c2ccccc21	0	100.2	0	0	0
S=c1[nH]nc(-c2ccccn2)n1N=Cc1ccccc1	0	0	74.4	-	0
N#Cc1nc(-c2ccccc2F)oc1N1CCCC1	0	0	0	0	0
Cc1cc(C)c2c(N)c(C(=O)c3ccc(Br)cc3)oc2n1	0	0	0	0	93
CC(O)CN1CCN(CC(=O)NCc2ccccc2Cl)CC1 (centres undefined)	-	-	0	-	-
O=C(N1CCc2[nH]c(=O)ccc2C1)C1(c2cccs2)CCCC1	-	-	0	-	-
Nc1nc(NCc2ccco2)nc(N2CCCCCC2)c1[N+](=O)[O-]	0	98.5	0	0	95.0
CN1CCN(N=Cc2ccc(N(C)c3ccccc3)cc2)CC1	0	0	0	-	0
CCSc1nnc(NC(=O)c2cnccn2)s1	0	0	0	-	0
C[N+](C)(C)C(Cc1ccccc1)C(=O)O (centres undefined)	-	-	0	-	-
COc1ccc(CNc2nc(-c3ccccc3)nc3ccccc23)cc1OC	0	0	0	32.0	0
Cc1ccc(/C=C/C(=O)c2cc(Br)ccc2OC(=O)c2ccco2)cc1	0	0	0	0	0
CCc1ccccc1N(CC(=O)NN=Cc1ccc(OC(=O)OC)c(OC)c1)S(C)(=O)=O	-	0	0	-	0
COc1ccccc1NC1=C(N2CCCCC2)C(=O)c2ccccc2C1=O	0	0	0	-	0
Cc1cc(C)c2c(N)c(C(=O)c3ccccc3)oc2n1	0	0	0	0	0
C=CCc1cc(C=O)cc(OC)c1OCc1ccc(Cl)cc1	-	86	0	0	0
Cc1cc(C)c2[nH]c(O)c(N=Nc3ccc(C(=O)O)cc3)c2c1	0	85	0	0	90
COc1ccccc1NC(=O)COC(=O)c1cc2ccccc2cc1O	0	0	0	0	0
O=C(Nc1nc(-c2cccs2)c(C(=O)C(F)(F)F)s1)c1ccccc1	0	0	0	0	88
CCOc1ccc(N2CCn3c2nnc(C(=O)NCc2cccnc2)c3=O)cc1	-	-	0	-	-
Cc1cc(C)cc(-n2ccnc2SCC(=O)Nc2ccc(F)cc2F)c1	-	-	47	-	-
SMILES	Mtb hypoxia rep	ugtP null kill	PriA SSB inh	CCHFV vOTU inh	RN4220 kill
Cn1cccc1C(CNC(=O)c1ccc2ccccc2c1)N1CCCC1 (centres undefined)	-	-	22.0	-	-
CCOC(=O)[C@]12CCCC=C1N(Cc1ccc(Cl)cc1Cl)C(=O)[C@H](CC(=O)NCCCCc1ccccc1)C2	-	-	-	0	-
CSc1cccc(NC(=O)Cn2cnc3nc(N4CCOCC4)sc3c2=O)c1	-	-	0	-	-
Brc1ccc(C2N(Cc3ccccc3)CCN2Cc2ccccc2)s1	-	-	0	-	-
O=[N+]([O-])c1cccc(N=Nc2ccc(O)cc2O)c1	-	0	0	0	0
Cc1[nH]c2ccccc2c1C(=O)COC(=O)c1ccc([N+](=O)[O-])s1	0	96	45	0	90
CN(C)CCCNc1cc(C(C)(C)C)nc2c(-c3ccc(Cl)cc3)cnn12	-	99.8	0	0	100.7
O=C(COc1ccc2c(c1)OCO2)NCCOc1ccc(F)cc1	-	-	0	-	-
c1cnn(-c2ccc(N3CCNCC3)nn2)c1	-	-	0	-	-
CCOc1cc(C=NNc2nnc(C)n2N)ccc1OC(C)=O	0	0	0	-	0
CCCCCCCCn1ccc(=N)cc1	0	0	0	0	0
O=C(Cc1csc(NC(=O)Nc2ccc(Cl)cc2)n1)NCCc1c[nH]c2ccccc12	-	-	52.0	-	-
CCOC(=O)C(=NNc1ccc([N+](=O)[O-])cc1[N+](=O)[O-])C(=O)OCC	-	-	90	-	-
Cc1cc(C)cc(NC(=S)N=C(N)Nc2nc(C)c3ccccc3n2)c1	-	-	0	-	-
O=C(CSc1cccc2cccnc12)Nc1cccc([N+](=O)[O-])c1	-	-	88.0	-	-
C=CCc1cccc(C=Nc2ccc(Br)cc2)c1O	0	0	0	0	0
CN(C)c1ccc(CNS(=O)(=O)c2csc(C(N)=O)c2)cc1	0	0	0	0	0
CS(=O)(=O)Nc1ccc(C2=NN(C(=O)c3ccco3)C(c3ccccc3F)C2)cc1 (centres undefined)	0	0	0	0	0
CCCCn1c(N)c(N(CCOC)C(=O)c2oc3ccc(Br)cc3c2C)c(=O)[nH]c1=O	26	0	0	0	0
COc1cc(C(=O)NC(=S)NNC(=O)c2cnccn2)cc(OC)c1OC	0	0	82	0	0
O=C1c2cccc3cccc(c23)C(=O)N1CC1CCN(CC(O)COc2ccc3ccccc3c2)CC1 (centres undefined)	0	0	45	0	0
